Screens (PubChem)
Most compounds without a hit are left out; they make up all but 19% or so of the library.
IL1B secr inh – inhibitors of inflammasome signaling (IL-1 beta secretion); activity change, % at 57.5 µM; THP-1 LPS/ATP IL-1B secretion, AlphaLISA, 16 h; hits give low values; 4.7% of 360,000 active; in the data active = activity change below about -50%; inconclusive = mostly about -30% to -49%
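Secreted IL-1B measured by AlphaLISA bead assay after 16 h compound exposure of THP-1 cells; compounds (final up to 57.5 uM) added 1 h before LPS (250 ng/mL) and ATP (1.25 mM) stimulation; lower signal means less secretion.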
DT40 TDP1 CPT – DT40-hTDP1 cell growth loss with CPT. chicken DT40 Tdp1-/-;hTDP1 cells + 20 nM CPT, ATP luminescence, 48 h. Potency, µM (top dose mostly 46.2 µM), most hits filed as inhibitors. 12% of 420,000 active. AID 686979; also: nearly all actives have a fitted effect of over 55% in size
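Cell growth measured by CellTiter-Glo luminescence after a minimum 48 h, 37 C compound exposure with 20 nM CPT in Tdp1-knockout DT40 cells stably expressing hTDP1, seeded 400/well; qHTS titration format.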
HT1080-NT tox – kills 2HG-producing HT-1080-NT fibrosarcoma cells; Potency, µM (highest dose often 46.1 µM), actives largely listed as cytotoxic; 1.6% of 360,000 active; HT-1080-NT fibrosarcoma viability, CellTiter-Glo ATP luminescence, 48 h;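 also: NT is the 2HG producing partner of a matched IDH1 knockdown line; nearly all actives have a fitted effect of over 55% in size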
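Viability by CellTiter-Glo luminescence after 48 h compound exposure at 37C of HT-1080-NT cells (750/well, RPMI, 5% FBS). % activity scaled between DMSO wells and medium-only wells, then curve-fitted and categorized by curve class.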
HT1080 IDH1KD tx – toxicity to HT-1080 IDH1 knockdown cells (counter line). 2% of 360,000 active. Potency, µM (top dose mostly 46.1 µM), actives largely listed as cytotoxic. HT-1080 IDH1 knockdown viability, ATP luminescence, 48 h
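In this qHTS, HT-1080 cells depleted of IDH1 are exposed for 48 h at 37 °C to compound titrations. Toxicity is scored from CellTiter-Glo luminescence, with DMSO as full viability and medium alone as none.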
DT40 TDP1 no CPT – qHTS for Inhibitors of human tyrosyl-DNA phosphodiesterase 1 (TDP1): qHTS in cells in absence of CPT. DT40 Tdp1-/- hTDP1 cells, no CPT, ATP luminescence, 48 h. Potency, µM (series often up to 46.2 µM), hits mostly inhibitors. 15% of 420,000 active; also: nearly all actives have a fitted effect of over 55% in size
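Stably hTDP1-transfected Tdp1-null chicken DT40 cells were treated with library compounds minus camptothecin and grown for at least 48 hr at 37 °C, after which cellular ATP was quantified by luminescence.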
Large screens that a line does not name were inactive. Unless noted, calls follow the shape of the dose curve; as a rule, active = well fitted curve in the direction sought with a large enough effect; inconclusive = small, poorly fitted or top-dose-only effect, or another doubt; inactive = no such curve, though single readings can be large; an effect the other way counts as inactive or inconclusive.

CCOc1ccc(NC(=S)N2CCN(S(=O)(=O)c3ccccc3)CC2)cc1	none
O=C(COc1ccc2c3c(c(=O)oc2c1)CCCC3)NCCCn1ccnc1	none
CCc1ccc(N(C(=O)c2ccco2)C(C(=O)NC2CCCC2)c2ccco2)cc1 (centres undefined)	IL1B secr inh inconclusive, DT40 TDP1 CPT inconclusive, DT40 TDP1 no CPT 16.4µM
Cc1ccc(C)c(C(=O)CCC(=O)NNC(=O)Cn2nc(C)cc2C)c1	DT40 TDP1 CPT inconclusive, DT40 TDP1 no CPT 2.1µM
Clc1ccc2c(NCc3ccccn3)ccnc2c1	DT40 TDP1 CPT inconclusive
CCOC(=O)c1[nH]c2ccc(OC)cc2c1NC(C)=O	none
COCCNC(=O)/C(C#N)=C/c1ccc(O)c([N+](=O)[O-])c1	DT40 TDP1 no CPT inconclusive
COc1ccc(CN2C(=O)C(CC(=O)NCc3ccco3)CC(C(=O)N(C(C)C)C(C)C)=C2C)cc1 (centres undefined)	DT40 TDP1 CPT inconclusive, DT40 TDP1 no CPT inconclusive
Cc1nc(N)[nH]c(=O)c1CCCNc1ccc(CCC2(CCl)OCCO2)cc1	DT40 TDP1 CPT inconclusive, DT40 TDP1 no CPT inconclusive
CCOC(=O)/C(C#N)=C/c1ccc(-c2ccccc2)o1	DT40 TDP1 no CPT inconclusive (no result: IL1B secr inh, HT1080-NT tox, HT1080 IDH1KD tx)
CCc1nc2ccc(C(=O)N(C)Cc3ccco3)cn2c1N(C)Cc1ccc(OC)cc1	IL1B secr inh inconclusive, DT40 TDP1 CPT inconclusive, DT40 TDP1 no CPT inconclusive
CC(C)NC1CCC(Nc2ccnc3cc(Cl)ccc23)CC1 (centres undefined)	IL1B secr inh -93, DT40 TDP1 CPT 6.5µM, HT1080 IDH1KD tx inconclusive, DT40 TDP1 no CPT 9.2µM
Cc1ccsc1C(C(=O)NC1CCCCC1)N(C(=O)c1csnn1)C1CC1 (centres undefined)	DT40 TDP1 CPT inconclusive
COc1ccc(OC(=O)N(C)C[C@@H]2OCc3cn(nn3)CCCC(=O)N([C@@H](C)CO)C[C@H]2C)cc1	none
Cc1ccc(S(=O)(=O)Nc2ccc(-c3ccc4nncn4n3)cc2)cc1	DT40 TDP1 no CPT inconclusive
CC(=O)NCCNc1ncnc2ccc(-c3c(C)noc3C)cc12	DT40 TDP1 CPT inconclusive (no result: IL1B secr inh, HT1080-NT tox, HT1080 IDH1KD tx)
CCN(C(=O)CSc1nc(C)c(C)c(C)n1)C1CCS(=O)(=O)C1 (centres undefined)	none
O=S(=O)(c1ccccc1)N1N=C(c2cccs2)CC1c1ccc(Br)cc1 (centres undefined)	DT40 TDP1 CPT 23µM, DT40 TDP1 no CPT 15µM
COc1ccc(NC(=O)c2ccc(-c3ccc(F)cc3)o2)cc1OC	DT40 TDP1 CPT 21µM, DT40 TDP1 no CPT 16µM
CCC1CN(C(=O)N2CCC(C(=O)N(C)Cc3ccccc3)CC2)c2ccccc2O1 (centres undefined)	DT40 TDP1 CPT inconclusive, DT40 TDP1 no CPT 15µM (no result: IL1B secr inh, HT1080-NT tox, HT1080 IDH1KD tx)
Cc1c(NC(=S)SCc2ccccc2)c(=O)n(-c2ccccc2)n1C	DT40 TDP1 no CPT 23µM
COc1ccccc1CNC(=O)Nc1nc(C(N)C(C)C)cs1 (centres undefined)	IL1B secr inh -51, DT40 TDP1 CPT inconclusive, HT1080-NT tox inconclusive, HT1080 IDH1KD tx inconclusive, DT40 TDP1 no CPT inconclusive
COc1nc(NCCc2ccc(OC)c(OC)c2)nc(Nc2ccccc2)n1	IL1B secr inh -81, DT40 TDP1 CPT 15µM, DT40 TDP1 no CPT inconclusive
O=S(=O)(O)Oc1ccc(C(c2ccc(OS(=O)(=O)O)cc2)c2ccccn2)cc1	none (no result: IL1B secr inh, HT1080-NT tox, HT1080 IDH1KD tx)
COc1ccccc1/C=C/C=N/n1c(-c2n[nH]c3c2CCC3)n[nH]c1=S	DT40 TDP1 CPT inconclusive, HT1080 IDH1KD tx inconclusive, DT40 TDP1 no CPT 13µM
Cc1ccc(Nc2c(-c3ccco3)nc3ccc(C)cn23)cc1	none (no result: IL1B secr inh, HT1080-NT tox, HT1080 IDH1KD tx)
CCN(CC(=O)Nc1c(F)cccc1F)C(=O)CCN1C(=O)c2cccc([N+](=O)[O-])c2C1=O	none
CN(c1ccc(OCC(=O)Nc2nc(-c3ccccc3)cs2)cc1)S(=O)(=O)c1ccc(F)cc1	DT40 TDP1 CPT 18µM, DT40 TDP1 no CPT 21µM
COc1ccccc1C(=O)NCCC(=O)NC(C)c1ccc(-n2ccnc2)cc1 (centres undefined)	none
